# Source: PubChem (Broad Institute)
# This excerpt belongs to a sample that is enriched for hits.
# NOMO-1 viab = STK33 inhibitor candidate reducing NOMO-1 cell viability | 37,000 tested, 7.5% active | inhibition, % (concentration not given with the values) | NOMO-1 AML viability, CellTiter-Glo luminescence, 72 h | AID 2330; in the data active means inhibition above about 80%
# MITF inh = inhibitors of MITF | TRPM1 promoter luciferase, luminescence, 24 h | inhibition, % (no concentration beside the values) | 37,000 tested, 0.28% active | AID 2240; in the data active means inhibition above about 85%;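 further: human melanocyte line stably carrying TRPM1 promoter luciferase reporter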
# mut p53 react = mutant p53 pathway reactivation | 28,000 tested, 1.5% active | activation, % at 9.98 µM | SW480 PUMA-promoter luciferase; in the data active means activation above about 52%
# STK33 kin inh = human STK33 kinase inhibition; Q9BYT3; inhibition, % at 12.5 µM; ADP-Glo luminescence, MBP substrate; 27,000 tested, 0.44% active; in the data active means inhibition above about 20%
# Target sequence (Q9BYT3 whole entry, looked up): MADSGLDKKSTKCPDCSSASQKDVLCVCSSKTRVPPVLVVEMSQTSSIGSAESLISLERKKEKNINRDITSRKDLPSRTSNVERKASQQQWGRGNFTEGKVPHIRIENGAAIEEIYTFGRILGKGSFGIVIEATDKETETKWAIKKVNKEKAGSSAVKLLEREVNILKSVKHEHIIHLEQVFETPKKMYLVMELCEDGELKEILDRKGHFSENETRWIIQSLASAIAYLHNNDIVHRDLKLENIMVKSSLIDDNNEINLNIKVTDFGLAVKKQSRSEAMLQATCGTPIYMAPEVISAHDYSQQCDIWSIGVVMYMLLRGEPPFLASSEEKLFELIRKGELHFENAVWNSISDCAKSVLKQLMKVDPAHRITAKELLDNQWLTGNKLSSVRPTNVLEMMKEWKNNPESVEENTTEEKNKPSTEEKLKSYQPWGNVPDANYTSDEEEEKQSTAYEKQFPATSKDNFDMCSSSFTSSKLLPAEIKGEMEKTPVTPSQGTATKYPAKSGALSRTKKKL
# Active calls of the source: *; ? = inconclusive; / = not tested or not shown.
SMILES,NOMO-1 viab,MITF inh,mut p53 react,STK33 kin inh
COc1ccc(-c2coc3cc(O)ccc3c2=O)c(OC)c1O,9,-13,/,1
Cc1ccc(S(=O)(=O)N(C)C[C@@H]2Oc3c(NC(=O)c4nc5ccccc5s4)cccc3C(=O)N([C@H](C)CO)C[C@H]2C)cc1,?,12,/,/
COC(=O)C1CCCN1S(=O)(=O)c1ccccc1 (configuration not stated),93*,-3,/,/
Cc1[nH]c2ccccc2c1C(=O)CSc1nc2sc(C)c(C)c2c(=O)n1-c1ccccc1,100*,60,-7,1
CCc1ccc(OCC(=O)Nc2ccc(-c3nc4ccccc4s3)c(O)c2)cc1,?,-96,123*,-4
COc1ccccc1C1CCN(Cc2cccc3ccccc23)CC1,100*,7,/,0
C[C@H](CO)N1C[C@H](C)[C@@H](CN(C)Cc2ccc(-c3ccccc3)cc2)Oc2c(NC(=O)c3ccc(-c4nccs4)cc3)cccc2C1=O,87*,21,/,/
C[C@@H]1CN([C@@H](C)CO)C(=O)c2cccc(NC(=O)Nc3ccc(F)cc3)c2O[C@H]1CN(C)Cc1ccccc1,102*,34,-11,/
CC(=O)N/C(=C\c1ccc2ccccc2c1)C(=O)O,0,-26,/,/
Cc1ccc(S(=O)(=O)Nc2ccc3c(c2)C(=O)N([C@@H](C)CO)C[C@H](C)[C@@H](CN(C)Cc2ccc(Cl)c(Cl)c2)O3)cc1,106*,6,/,/
CCn1c(SCC(=O)Nc2ccccc2)nc2ccc(I)cc2c1=O,15,5,-4,-4
N#C/C(=C(\N)Sc1ccc(N)cc1)c1ccccc1C(F)(F)F,/,/,-30,/
Cc1sc2nc3c4ccccc4c(NCC4CCCO4)nn3c(=O)c2c1C (configuration not stated),87*,-5,/,/
Cc1ccc(S(=O)(=O)N(C)C[C@@H]2Oc3c(NC(=O)CCCCCC(=O)Nc4ccccc4N)cccc3C(=O)N([C@H](C)CO)C[C@@H]2C)cc1,111*,30,/,/
CNCCNS(=O)(=O)c1cccc2cnccc12,14,-29,-13,22*
C[C@H](CO)N1C[C@H](C)[C@@H](CN(C)S(=O)(=O)c2ccccc2)Oc2c(NC(=O)CCCCCC(=O)Nc3ccccc3N)cccc2C1=O,43,1,/,/
N/C(=N\O)c1ccc(Cl)cc1,23,9,/,/
C[C@H]1CN([C@@H](C)CO)C(=O)Cc2cc(NS(=O)(=O)c3ccccc3)ccc2O[C@@H]1CN(C)Cc1ccccc1,31,-2,/,0
C[C@@H]1C[C@@H]2O[C@H]2/C=C/C=C\C(=O)Cc2c(Cl)c(O)cc(O)c2C(=O)O1,118*,3,/,-3
C[C@@H]1CN([C@H](C)CO)C(=O)Cc2cc(NC(=O)Nc3ccc(F)cc3)ccc2O[C@H]1CN(C)Cc1ccc(C(=O)Nc2ccccc2N)cc1,15,-3,/,/
C[C@@H]1CN([C@@H](C)CO)C(=O)Cc2cc(NC(=O)Nc3cccc4ccccc34)ccc2O[C@@H]1CN(C)Cc1ccc(-c2ccccc2)cc1,52,-2,/,1
C[C@H]1CN([C@@H](C)CO)C(=O)c2cc(NS(=O)(=O)c3ccc(Cl)cc3)ccc2O[C@@H]1CN(C)Cc1ccc(C(F)(F)F)cc1,111*,5,/,5
C=CC(C)(C)[C@@]12C[C@H]3C(=O)Nc4ccccc4C(=O)N3[C@@H]1Nc1ccccc12,92*,-8,-26,0
COc1cc(C[C@H]2C(=O)OC[C@@H]2Cc2ccc(O[C@@H]3O[C@H](CO)[C@@H](O)[C@H](O)[C@H]3O)c(OC)c2)ccc1O,21,14,-1,-1
O=C(Cn1cnc2scc(-c3ccccc3)c2c1=O)Nc1ccc(Oc2ccccc2)cc1,10,25,-11,0
SMILES,NOMO-1 viab,MITF inh,mut p53 react,STK33 kin inh
C[C@H]1CN([C@@H](C)CO)C(=O)c2cccc(NC(=O)C3CCCCC3)c2O[C@@H]1CN(C)Cc1ccc(Cl)c(Cl)c1,91*,9,/,/
COc1ccc(CN(C)C[C@H]2Oc3c(NC(=O)Nc4ccccc4)cccc3C(=O)N([C@@H](C)CO)C[C@H]2C)cc1,2,-14,/,/
C[C@@H]1CN([C@H](C)CO)C(=O)c2cc(NC(=O)Nc3ccc(C(F)(F)F)cc3)ccc2O[C@@H]1CN(C)Cc1ccc(C(F)(F)F)cc1,115*,36,/,/
Cc1ccc(C)n1-c1ccc(C(=O)OCC(=O)c2ccc(Cl)cc2)cc1,121*,-13,/,/
C=C1C(=O)O[C@@H]2/C=C(\CO)CCC/C(C)=C/[C@H](O)C12 (some centres not stated),116*,2,4,-3
O=C(Nc1ccccc1[N+](=O)[O-])c1cccc(S(=O)(=O)Nc2ccc(F)cc2)c1,-11,28,-2,1
O=C(Nc1ccccc1)/C(=C/c1ccccc1)NC(=O)c1ccccc1,15,7,/,/
COc1ccc(S(=O)(=O)Nc2ccc3c(c2)CC(=O)N([C@H](C)CO)C[C@H](C)[C@H](CN(C)Cc2ccc(C(=O)Nc4ccccc4N)cc2)O3)cc1,140*,0,/,/
COC(=O)c1ccccc1NC(=O)C(C)Oc1ccc2c(C)cc(=O)oc2c1 (configuration not stated),89*,14,22,-1
c1ccc2c3c([nH]c2c1)[C@H]1C2CCC([C@@H]4CCCN[C@H]24)N1CC3 (some centres not stated),23,0,/,-9
COc1ccc(S(=O)(=O)Nc2ccc3c(c2)CC(=O)N([C@H](C)CO)C[C@@H](C)[C@@H](CN(C)Cc2ccc(Oc4ccccc4)cc2)O3)cc1,116*,17,/,-1
